Screens from PubChem.
This is a sample that favours compounds with a hit; in the whole collection about 2.9% have one here.
EPAC1 agonist = validation of human EPAC1 agonists. hit rate 1% among 16,000. EPAC1 Rap1b BODIPY-GDP exchange, fluorescence. Potency, µM, without a hit: max response, positive = active, actives largely listed as activators. O95398. AID 1645883; further: nearly all actives have a fitted effect of over 70% in size
EPAC2 ant val = human EPAC2 antagonism, validation. Q8WZA2. EPAC2 Rap1B BODIPY-GDP exchange, fluorescence. Potency, µM (doses to about 112 µM), for the others: at the top dose activity, negative = inhibition, most hits filed as inhibitors. hit rate 1.7% among 16,000. AID 1645886;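 further: 100% = activation by cAMP agonist control; nearly all actives have a fitted effect of over 40% in size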
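Normalized against a 6.5 mM cAMP agonist control, compounds were tested on 100 nM EPAC2 exchanging Rap1B-bound BODIPY-GDP (250 nM) for 50 uM GDP. Fluorescence drop (ex 480, em 540 nm) was tracked at room temperature over 30 min at 5-min intervals.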
Starred values were filed as active, the others as inactive; ! = a repeat was not active; [ ] = dose if it differs, or a comment. The call rests on the fitted dose curve; in most records, active means well fitted curve in the direction sought with a large enough effect; inconclusive means small, poorly fitted or top-dose-only effect, or another doubt; inactive means no such curve, though single readings can be large; an effect the other way counts as inactive or inconclusive. Unless noted, on the % scale 0 is the no-effect control and ±100 the full control effect; potency means the concentration at half of the fitted maximal effect.

Screening CC(=O)Oc1c2c(c(CC=C(C)C)c3c1C(=O)C1=CC4CC5C(C)(C)OC(C/C=C(\C)C(=O)O)(C4=O)[C@]15O3)OC(C)(CCC=C(C)C)C=C2 (stereo partly specified) returned EPAC1 agonist -207.3% and EPAC2 ant val 70.8µM*.
CCOC(=O)[C@]12Cc3cc(N(C)C)ccc3[C@H]1N(Cc1ccccc1)C(=O)c1ccccc12 was read as EPAC1 agonist 29.3% and EPAC2 ant val 79.4µM*.
For O=C(Nc1ccccc1-c1ccc(Cl)cc1)c1cccnc1Cl the results were EPAC1 agonist 25.3% and EPAC2 ant val 8.91µM*.
`CCCCCCCCc1ccc(O)cc1` gave EPAC1 agonist -224.9% and EPAC2 ant val 35.5µM*.
CCCCc1ccc(C(=O)O)nc1 was read as EPAC1 agonist -0.9% and EPAC2 ant val -6.2%.
`COc1cc(CC(C)N)cc2c1OCO2` (stereo unspecified) gave EPAC1 agonist 13.5% and EPAC2 ant val -9.5%[239 µM].
Screening CCCCC/C=C\C/C=C\C/C=C\C/C=C\CCCC(=O)NCC(=O)O returned EPAC1 agonist 8.5% and EPAC2 ant val 40.3%.
Screening CCC(=O)C(CC(C)N(C)C)(c1ccccc1)c1ccccc1 (stereo unspecified) returned EPAC1 agonist inconclusive and EPAC2 ant val 12.0%[239 µM].
Clc1ccc(CSC(Cn2ccnc2)c2ccc(Cl)cc2Cl)cc1 (stereo unspecified) was read as EPAC1 agonist 50.1µM*! and EPAC2 ant val 44.7µM*!.
`OC[C@@H](O)[C@H]1O[C@@H]2O[C@@H](C(Cl)(Cl)Cl)O[C@@H]2[C@H]1O` gave EPAC1 agonist -15.0% and EPAC2 ant val -22.8%.
For COP(=S)(OC)Oc1ccc(SC)c(C)c1 the results were EPAC1 agonist 10.1% and EPAC2 ant val inconclusive.
For C[C@]12CC[C@H](O)C[C@H]1CC[C@@H]1[C@@H]2CC[C@]2(C)[C@@H](c3ccc(=O)oc3)C[C@H]3O[C@]132 the results were EPAC1 agonist -9.8% and EPAC2 ant val -5.0%.
For CN1[C@H]2CC[C@@H]1[C@@H](C(=O)O)[C@@H](OC(=O)c1ccccc1)C2 the results were EPAC1 agonist 2.8% and EPAC2 ant val inconclusive.
Screening C[C@@H]1[C@H]2Cc3ccc(O)cc3[C@]1(C)CCN2C returned EPAC1 agonist 4.5% and EPAC2 ant val 48.5%[453 µM].
CC[C@H]1C[C@@H]2C[C@H]3c4[nH]c5ccc(OC)cc5c4CCN(C2)[C@@H]13 was read as EPAC1 agonist 15.2% and EPAC2 ant val 14.6%[239 µM].
C[C@]12CC[C@@H](O)C[C@H]1CC[C@@H]1[C@H]2CC[C@]2(C)C(=O)CC[C@@H]12 was read as EPAC1 agonist -20.0% and EPAC2 ant val 3.9%.
For Cc1ccccc1-n1c(C)nc2ccccc2c1=O the results were EPAC1 agonist -8.9% and EPAC2 ant val 5.0%[239 µM].
Screening COc1cc2c(cc1-c1cc3cc4ccoc4cc3oc1=O)OCO2 returned EPAC1 agonist 5.1% and EPAC2 ant val 1.26µM*.
Screening CCOC(=O)[C@]12Cc3cc4c(cc3[C@H]1N(Cc1ccccc1)C(=O)c1ccccc12)OCO4 returned EPAC1 agonist 23.1% and EPAC2 ant val inconclusive.
`O=c1c2ccccc2[se]n1-c1ccccc1` gave EPAC1 agonist 7.8% and EPAC2 ant val 39.8µM*!.
For CO[C@H]1[C@@H](O)C[C@H](O[C@H]2[C@@H](O)C[C@H](O[C@H]3[C@@H](O)C[C@H](O[C@H]4CC[C@@]5(C)[C@H](CC[C@@H]6[C@@H]5C[C@@H](O)[C@]5(C)[C@@H](C7=CC(=O)OC7)CC[C@]65O)C4)O[C@@H]3C)O[C@@H]2C)O[C@@H]1C the results were EPAC1 agonist -30.4% and EPAC2 ant val -8.5%.
`CCN1C[C@]2(COC)[C@H](O)C[C@H](OC)[C@@]34[C@@H]5C[C@@]6(O)[C@H](OC(=O)c7ccccc7)[C@@H]5[C@@](OC(C)=O)([C@@H]([C@H](OC)[C@H]23)[C@@H]14)[C@@H](O)[C@@H]6OC` gave EPAC1 agonist -27.9% and EPAC2 ant val 7.5%.
Screening CCc1cc(OC)c(C[C@@H](C)N)cc1OC returned EPAC1 agonist 4.3% and EPAC2 ant val -2.8%[239 µM].
`CCOP(=O)(NC(C)C)Oc1ccc(SC)c(C)c1` (stereo unspecified) gave EPAC1 agonist -45.1% and EPAC2 ant val 50.1µM*.
For O=C1c2ccccc2C(=O)C1C(=O)C(c1ccccc1)c1ccccc1 the results were EPAC1 agonist 20.8% and EPAC2 ant val 79.4µM*.
Screening COC(=O)/C(C)=C\CC12OC(C)(C)C3CC(C=C4C(=O)c5c(OC)c6c(c(CC=C(C)C)c5OC431)OC(C)(CCC=C(C)C)C=C6)C2=O (stereo unspecified) returned EPAC1 agonist -78.0% and EPAC2 ant val -22.6%.
`OC[C@@H](O)[C@H]1O[C@@H]2O[C@H](C(Cl)(Cl)Cl)O[C@@H]2[C@H]1O` gave EPAC1 agonist -1.4% and EPAC2 ant val -1.1%.
`COc1cc(C[C@@H](C)N)c(OC)cc1Br` gave EPAC1 agonist -14.3% and EPAC2 ant val 5.8%[239 µM].
COc1cc2occc2c2oc(=O)ccc12 was read as EPAC1 agonist inconclusive and EPAC2 ant val 15.5%.
CCCCC/C=C\C/C=C\C/C=C\C/C=C\CCCC(=O)Nc1ccc(O)cc1 was read as EPAC1 agonist -69.6% and EPAC2 ant val 31.6µM*.
